Values joined by “and” are separate entries in the source; they are usually repeats but may differ in a detail not shown here. Equal values may be shown once. Out of some 5,500 compounds screened, about 2,000 (36%) were called active. Inconclusive results (about 18%) are left out. No stated cut-off is given here; in the data, active means normalized growth mostly below about 0.91 (no sharp cut-off); inconclusive means no clear call, values can overlap the other calls; inactive means mostly above about 0.92. The list shows a part of the results.
Assay: chemical genetic growth profiling, strain panel (AID 1159580);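 further: tested at 20 µM; growth read once vehicle control cultures reached saturation at 30 °C; 1 = growth at the plate median or of vehicle wells; lower values mean less growth of the strain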
Conditions: growth OD

Measured: normalized growth

O=C(O)c1cc(=O)c2ccccc2[nH]1
inactive: S. cerevisiae deletion strains, locus YJR075W, strain HOC1, hits give low values 0.999 | S. cerevisiae deletion strains, locus YKL009W, strain mrt4, hits give low values 1.01 | S. cerevisiae deletion strains, locus YKL068W, hits give low values 0.991 | S. cerevisiae deletion strains, locus YKL085W, strain MDH1 (second series), hits give low values 0.998 | S. cerevisiae deletion strains, locus YKL085W, strain MDH1, hits give low values 0.998 | S. cerevisiae deletion strains, locus YKL160W, strain elf1, hits give low values 0.993 | S. cerevisiae deletion strains, locus YKL190W, strain CNB1, hits give low values 1 | S. cerevisiae deletion strains, locus YKR001C, strain vps1, hits give low values 1.01 | S. cerevisiae deletion strains, locus YKR026C, strain gcn3, hits give low values 0.98 | S. cerevisiae deletion strains, locus YKR091W, strain srl3, hits give low values 0.993 | S. cerevisiae deletion strains, locus YLL001W, strain dnm1, hits give low values 0.991 | S. cerevisiae deletion strains, locus YLL026W, hits give low values 0.994 | S. cerevisiae deletion strains, locus YLL041C, strain sdh2, hits give low values 0.98 | S. cerevisiae deletion strains, locus YLR027C, strain aat2, hits give low values 0.989 | S. cerevisiae deletion strains, locus YLR039C, strain RIC1, hits give low values 1.01 | S. cerevisiae deletion strains, locus YLR058C, strain SHM2, hits give low values 0.972 | S. cerevisiae deletion strains, locus YLR102C, strain apc9, hits give low values 1 | S. cerevisiae deletion strains, locus YLR113W, strain HOG1, hits give low values 1.01 | S. cerevisiae deletion strains, locus YLR221C, strain rsa3, hits give low values 0.973 | S. cerevisiae deletion strains, locus YLR258W, strain gsy2, hits give low values 0.98 | S. cerevisiae deletion strains, locus YLR262C, strain YPT6 (second series), hits give low values 1.04 | S. cerevisiae deletion strains, locus YLR262C, strain YPT6, hits give low values 1 | S. cerevisiae deletion strains, locus YLR268W, strain sec22, hits give low values 1.01 | S. cerevisiae deletion strains, locus YLR320W, strain mms22, hits give low values 0.977 | S. cerevisiae deletion strains, locus YLR330W, strain CHS5, hits give low values 0.989 | S. cerevisiae deletion strains, locus YLR342W, strain FKS1 (second series), hits give low values 1.01 | S. cerevisiae deletion strains, locus YLR342W, strain FKS1, hits give low values 0.986 | S. cerevisiae deletion strains, locus YLR357W, strain rsc2, hits give low values 0.936 | S. cerevisiae deletion strains, locus YLR370C, strain arc18, hits give low values 0.987 | S. cerevisiae deletion strains, locus YLR371W, strain rom2, hits give low values 0.986 | S. cerevisiae deletion strains, locus YLR384C, strain iki3, hits give low values 0.942 | S. cerevisiae deletion strains, locus YLR418C, strain cdc73, hits give low values 1.05 | S. cerevisiae deletion strains, locus YML016C, strain PPZ1, hits give low values 0.984 | S. cerevisiae deletion strains, locus YML032C, strain rad52, hits give low values 0.976 | S. cerevisiae deletion strains, locus YML120C, strain ndi1, hits give low values 0.99 | S. cerevisiae deletion strains, locus YML124C, strain tub3, hits give low values 0.992 | S. cerevisiae deletion strains, locus YMR058W, strain fet3, hits give low values 0.99 | S. cerevisiae deletion strains, locus YMR078C, strain ctf18, hits give low values 0.984 | S. cerevisiae deletion strains, locus YMR125W, strain sto1, hits give low values 0.972 | S. cerevisiae deletion strains, locus YMR129W, hits give low values 1 | S. cerevisiae deletion strains, locus YMR205C, strain PFK2, hits give low values 0.986 | S. cerevisiae deletion strains, locus YMR223W, strain ubp8, hits give low values 0.985 | S. cerevisiae deletion strains, locus YMR231W, strain pep5, hits give low values 0.973 | S. cerevisiae deletion strains, locus YMR263W, strain SAP30, hits give low values 0.988 and 0.996 | S. cerevisiae deletion strains, locus YMR307W, strain GAS1, hits give low values 1.09 | S. cerevisiae deletion strains, locus YNL067W, strain RPL9B, hits give low values 0.998 | S. cerevisiae deletion strains, locus YNL071W, strain lat1, hits give low values 1.01 | S. cerevisiae deletion strains, locus YNL128W, strain TEP1, hits give low values 0.963 | S. cerevisiae deletion strains, locus YNL153C, strain GIM3, hits give low values 1 and 1.01 | S. cerevisiae deletion strains, locus YNL175C, strain NOP13, hits give low values 0.978 | S. cerevisiae deletion strains, locus YNL183C, strain NPR1, hits give low values 0.893 | S. cerevisiae deletion strains, locus YNL197C, strain WHI3, hits give low values 0.981 | S. cerevisiae deletion strains, locus YNL209W, strain ssb2, hits give low values 0.989 | S. cerevisiae deletion strains, locus YNL224C, strain SQS1, hits give low values 0.989 | S. cerevisiae deletion strains, locus YNL233W, strain BNI4, hits give low values 0.993 | S. cerevisiae deletion strains, locus YNL248C, strain rpa49, hits give low values 0.987 | S. cerevisiae deletion strains, locus YNL250W, strain rad50, hits give low values 0.976 | S. cerevisiae deletion strains, locus YNL271C, strain bni1, hits give low values 0.997 | S. cerevisiae deletion strains, locus YNL298W, strain CLA4, hits give low values 1 | S. cerevisiae deletion strains, locus YNL307C, strain MCK1, hits give low values 0.998 | S. cerevisiae deletion strains, locus YNL322C, strain KRE1 (second series), hits give low values 0.975 | S. cerevisiae deletion strains, locus YNL322C, strain KRE1, hits give low values 0.991 and 1 | S. cerevisiae deletion strains, locus YNR049C, strain mso1, hits give low values 0.983 | S. cerevisiae deletion strains, locus YNR052C, strain pop2, hits give low values 1 | S. cerevisiae deletion strains, locus YOL006C, strain TOP1, hits give low values 1 | S. cerevisiae deletion strains, locus YOL012C, strain htz1 1.51 | S. cerevisiae deletion strains, locus YOL147C, strain pex11, hits give low values 0.999 | S. cerevisiae deletion strains, locus YOR001W, strain rrp6, hits give low values 0.954 | S. cerevisiae deletion strains, locus YOR061W, strain CKA2, hits give low values 0.969 | S. cerevisiae deletion strains, locus YOR069W, strain VPS5, hits give low values 0.995 | S. cerevisiae deletion strains, locus YOR070C, strain gyp1, hits give low values 0.995 | S. cerevisiae deletion strains, locus YOR080W, strain dia2, hits give low values 0.974 | S. cerevisiae deletion strains, locus YOR083W, strain WHI5 (second series), hits give low values 1.02 | S. cerevisiae deletion strains, locus YOR083W, strain WHI5, hits give low values 0.999 | S. cerevisiae deletion strains, locus YOR106W, strain vam3, hits give low values 1.01 | S. cerevisiae deletion strains, locus YOR136W, strain idh2, hits give low values 0.99 | S. cerevisiae deletion strains, locus YOR144C, strain elg1, hits give low values 0.994 | S. cerevisiae deletion strains, locus YOR184W, strain ser1, hits give low values 0.994 | S. cerevisiae deletion strains, locus YOR231W, strain MKK1, hits give low values 0.988 | S. cerevisiae deletion strains, locus YOR265W, strain rbl2, hits give low values 1 | S. cerevisiae deletion strains, locus YOR270C, strain vph1, hits give low values 1 | S. cerevisiae deletion strains, locus YOR290C, strain snf2, hits give low values 0.986 | S. cerevisiae deletion strains, locus YOR316C, strain cot1, hits give low values 0.983 | S. cerevisiae deletion strains, locus YPL051W, strain arl3, hits give low values 0.997 | S. cerevisiae deletion strains, locus YPL055C, strain LGE1, hits give low values 0.976 and 1.01 | S. cerevisiae deletion strains, locus YPL078C, strain atp4, hits give low values 0.987 | S. cerevisiae deletion strains, locus YPL106C, strain sse1, hits give low values 0.972 | S. cerevisiae deletion strains, locus YPL240C, strain hsp82, hits give low values 0.982 | S. cerevisiae deletion strains, locus YPL241C, strain CIN2, hits give low values 0.996 | S. cerevisiae deletion strains, locus YPL256C, strain CLN2, hits give low values 0.954 | S. cerevisiae deletion strains, locus YPR119W, strain clb2, hits give low values 0.99 | S. cerevisiae deletion strains, locus YPR141C, strain kar3, hits give low values 0.977 | S. cerevisiae deletion strains, locus YPR163C, strain tif3, hits give low values 0.997 | S. cerevisiae deletion strains, locus YPR167C, strain met16, hits give low values 0.997 | S. cerevisiae deletion strains, strain wtn01, hits give low values 0.992 | S. cerevisiae strains, strain wild type, hits give low values 0.992

Reference: PubChem BioAssay AID1159580 (chemical genetic matrix, 2015)
